Experimental findings from PubChem BioAssay (Tox21) are described below.

Values without a mark were called inactive. Inconclusive results are not listed. Activity calls are given as the source filed them. Calls come from the whole dose curve; as a rule, active = well fitted curve in the direction sought with a large enough effect in the repeat runs; inconclusive = weak or mixed curves; inactive = no such curve, though single readings can be large; an effect the other way counts as inactive or inconclusive.
% is set by controls: 0 for no effect and ±100 for the full control effect.
Note: nearly all actives have a fitted effect of over 50% in size.

One experiment in a line: qHTS RealTime-Glo MT Cell Viability Assay in HEK293 cells - 32 hour (AID 1224868). Note: top concentration of the series differs between compounds. The note with it: RealTime-Glo luminescence; series mostly up to 76.8 µM. In a few lines:
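Luminescence generated by NanoLuc from substrate produced by living HEK293 cells served as the viability signal. Each value reflects the reading at its stated time point during continuous 40 h compound exposure at 37 C.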
(In general: Quantitative high-throughput screening tests each substance at several concentrations.)
Turning to `O=C(O)P(=O)(O)O`, the outcome was inactive.
In the case of `CC(C)C(C)C`, the call was inactive.
The same measure, in the same setting: next, `COc1cc2nc(N3CCN(C(=O)C4CCCO4)CC3)nc(N)c2cc1OC` (stereo unspecified): “inactive”; `CCCc1ncc(C(=O)O)s1`: “inactive”.
With `CN(C)CCCN(C)C`, the activity change, negative = cytotoxic is 0.277% [at 6.97 µM].
Consider `BrCCOc1ccccc1`, for which the outcome was inactive.
As to `CN(C)CCc1c[nH]c2ccc(CS(=O)(=O)N3CCCC3)cc12`, the result was inactive.
Same read-out and setting: for `CC(=O)SC[C@@H](C)C(=O)N1CCC[C@H]1C(=O)N[C@@H](Cc1ccccc1)C(=O)O` the value was “inactive”; for `CC(=O)SCC(CC(=O)c1ccc(C)cc1)C(=O)O` (stereo unspecified), “inactive”; for `C/C(=N\O)c1ccc(OCC(=O)N2CCCCC2)cc1`, “inactive”.
With `C=CC(C)(CCC=C(C)C)OC(=O)C(C)C` (stereo unspecified), the call was inactive.
Consider `Cc1cccc(N)n1`, for which the compound was classed as inactive.
As to `CC(=O)Oc1ccc(C(C)=O)cc1`, the result was inactive.
The same measure, in the same setting: next, `CC(C)(C)OC(=O)c1ccccc1C(=O)O`: “inactive”; `C/C=C(\C)C=O`: “inactive”; `CNC(C)=O`: “inactive”.
In the case of `NNC(=O)OCc1ccccc1`, the outcome was inactive.
Take `CC(C)(C)C(=O)CC(=O)C(C)(C)C`: the result was inactive.
In the case of `COCCCOc1cc(C[C@@H](C[C@H](N)[C@@H](O)C[C@H](C(=O)NCC(C)(C)C(N)=O)C(C)C)C(C)C)ccc1OC`, the call was inactive.
The same measure, in the same setting: next, `CN(C)c1ccncc1`: “inactive”; `COC(=O)c1ccc(NC(C)=O)cc1OC`: “inactive”.
In the case of `CO/N=C(\C(=O)O)c1csc(NC(=O)CCl)n1`, the result was inactive.
With `CC(CN1CC(=O)NC(=O)C1)N1CC(=O)NC(=O)C1` (stereo unspecified), the outcome was inactive.
Regarding `CCOCCOCCOC(C)=O`, the result was inactive.
Still for that read-out and setting: for `CCOC(=O)c1ccc(N(C)C)cc1` the value was “inactive”; for `O=C(CCBr)N1CCN(C(=O)CCBr)CC1`, “inactive”.
In the case of `Cc1ccc(Br)cc1`, the call was inactive.
As to `Cc1ccc(O)c(C(=O)c2ccccc2)c1`, the call was inactive.
On to `CC(=O)O[C@@H]1CC2C3CCc4cc(OC(=O)c5ccccc5)ccc4C3CCC2(C)[C@H]1OC(C)=O` (stereo partly specified), for which the outcome was inactive.
As to `C[Si](C)(C)O[Si](O)(O)O`, the result was inactive.
Same read-out and setting: for `Cc1cc(O)c(Cl)cc1C` the value was “inactive”.
Take `C[C@@H]1NC(=O)[C@@H](N)CNC(=O)[C@H](C2CCNC(N)=N2)NC(=O)/C(=C/NC(N)=O)NC(=O)[C@H](CNC(=O)C[C@@H](N)CCCN)NC1=O` (stereo partly specified): the activity change, negative = cytotoxic is 0.857% [at 0.29 µM].
Take `C=C(C)C(=O)OCCOC1CC2CC1C1C=CCC21` (stereo unspecified): the call was inactive.
As for `COc1cc(C(=O)NC2CCCNC2)cc(OC)c1OC` (stereo unspecified), the result was inactive.
On the same count and under the same terms, next, `C=CC(=O)OCC[N+](C)(C)C`: “inactive”; `CC1(C)CC(N)CC(C)(C)N1`: “inactive”; `CC1=C(O)C(=O)CO1`: “inactive”.
The same measure, in the same setting: next, `C[n+]1ccccc1/C=N/O`: “inactive”.

A further experiment can be described thus: A CellTox Green Cytotoxicity Assay to monitor cytotoxicity in HEK293 cells - 0 hour (AID 1224869). The note with it: CellTox Green fluorescence; series mostly up to 76.8 µM. The method, boiled down:
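Dead-cell fluorescence measured kinetically: asymmetric cyanine dye, HEK293, 600 cells/well, 5 h settle, 23 nL cpd/DMSO, 37 C, reads 0–40 h every 8 h.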
With `O=C(O)P(=O)(O)O`, the call was inactive.
As for `CC(C)C(C)C`, the call was inactive.
The same measure, in the same setting: for `COc1cc2nc(N3CCN(C(=O)C4CCCO4)CC3)nc(N)c2cc1OC` (stereo unspecified) the value was “inactive”; for `CCCc1ncc(C(=O)O)s1`, “inactive”.
In the case of `CN(C)CCCN(C)C`, the cytotoxicity is 0.262% [at 6.97 µM].
For the compound `BrCCOc1ccccc1`, the call was inactive.
On the same count and under the same terms, for `CN(C)CCc1c[nH]c2ccc(CS(=O)(=O)N3CCCC3)cc12` the value was “inactive”; for `CC(=O)SC[C@@H](C)C(=O)N1CCC[C@H]1C(=O)N[C@@H](Cc1ccccc1)C(=O)O`, “inactive”.
On to `C/C(=N\O)c1ccc(OCC(=O)N2CCCCC2)cc1`, for which the compound was called inactive.
On the same count and under the same terms, next, `Cc1cccc(N)n1`: “inactive”; `CC(C)(C)OC(=O)c1ccccc1C(=O)O`: “inactive”; `C/C=C(\C)C=O`: “inactive”.
In the case of `CNC(C)=O`, the compound was classed as inactive.
On to `NNC(=O)OCc1ccccc1`, for which the compound was called inactive.
Same read-out and setting: next, `CC(C)(C)C(=O)CC(=O)C(C)(C)C`: “inactive”.
In the case of `COCCCOc1cc(C[C@@H](C[C@H](N)[C@@H](O)C[C@H](C(=O)NCC(C)(C)C(N)=O)C(C)C)C(C)C)ccc1OC`, the call was inactive.
Turning to `COC(=O)c1ccc(NC(C)=O)cc1OC`, the compound was classed as inactive.
Turning to `CO/N=C(\C(=O)O)c1csc(NC(=O)CCl)n1`, the result was inactive.
`CC(CN1CC(=O)NC(=O)C1)N1CC(=O)NC(=O)C1` (stereo unspecified): the call was inactive.
Still for that read-out and setting: for `CCOCCOCCOC(C)=O` the value was “inactive”.
Regarding `O=C(CCBr)N1CCN(C(=O)CCBr)CC1`, the result was inactive.
For `Cc1ccc(Br)cc1`, the outcome was inactive.
On to `Cc1ccc(O)c(C(=O)c2ccccc2)c1`, for which the outcome was inactive.
As to `CC(=O)O[C@@H]1CC2C3CCc4cc(OC(=O)c5ccccc5)ccc4C3CCC2(C)[C@H]1OC(C)=O` (stereo partly specified), the compound was classed as inactive.
With `C[Si](C)(C)O[Si](O)(O)O`, the outcome was inactive.
Same read-out and setting: for `C=C(C)C(=O)OCCOC1CC2CC1C1C=CCC21` (stereo unspecified) the value was “inactive”.
For the compound `COc1cc(C(=O)NC2CCCNC2)cc(OC)c1OC` (stereo unspecified), the call was inactive.
Turning to `C=CC(=O)OCC[N+](C)(C)C`, the call was inactive.
Consider `CC1=C(O)C(=O)CO1`, for which the compound was called inactive.
Take `C[n+]1ccccc1/C=N/O`: the call was inactive.

The nature of the next experiment: qHTS RealTime-Glo MT Cell Viability Assay in HepG2 cells - 40 hour (AID 1224870). As to conditions: RealTime-Glo luminescence; series mostly up to 76.8 µM. In a few lines:
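HepG2 cells mixed with RealTime-Glo MT reagents (NanoLuc plus cell-permeant prosubstrate) were seeded at 600 cells/well, incubated 5 h at 37 C/5% CO2, then pinned with compounds in DMSO; nonlytic luminescence tracked viability during 40 h treatment.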
`CC(=O)SCC(CC(=O)c1ccc(C)cc1)C(=O)O` (stereo unspecified): the result was inactive.
Regarding `C=CC(C)(CCC=C(C)C)OC(=O)C(C)C` (stereo unspecified), the outcome was inactive.
On the same count and under the same terms, for `CC(=O)Oc1ccc(C(C)=O)cc1` the value was “inactive”; for `CN(C)c1ccncc1`, “inactive”; for `CCOC(=O)c1ccc(N(C)C)cc1`, “inactive”.
Same read-out and setting: for `Cc1cc(O)c(Cl)cc1C` the value was “inactive”.
In the case of `C[C@@H]1NC(=O)[C@@H](N)CNC(=O)[C@H](C2CCNC(N)=N2)NC(=O)/C(=C/NC(N)=O)NC(=O)[C@H](CNC(=O)C[C@@H](N)CCCN)NC1=O` (stereo partly specified), the activity change, negative = cytotoxic is 3.51% [at 0.29 µM].
With `CC1(C)CC(N)CC(C)(C)N1`, the result was inactive.
